# In the library only some 2.2% were active in any assay of this set; here they are far more common.
# IEC-6 tox-1 = cytotoxicity in IEC-6 intestinal epithelial cells, primary screen, cytotoxicity control for KLF5 inhibitor project, cell-based, luminescence. IEC-6 cytotoxicity, luminescence viability. hit rate 0.78% among 290,000. inhibition, % at 5 µM;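 further: 0% = plate median of test compound wells and 100% = cytotoxic reference compound wells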
# Ba/F3 V617F tox = reduced viability of JAK2V617F-dependent Ba/F3 cells, primary screen, JAK2V617F inhibitor project, cell-based, Ba/F3 EpoR-JAK2V617F, luminescence | ATP luminescence | inhibition, % at 5.6 µM | hit rate 1.1% among 220,000;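 active means inhibition above the campaign mean plus 3 SD over all tested compounds, cut at about 24% in these data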;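 further: cytokine-independent growth of Ba/F3 cells driven by EpoR plus mutant JAK2; 0% = DMSO-treated cells and 100% = JAK inhibitor I control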
# APP 5UTR inh = inhibitors of APP translation via 5'UTR reporter, primary screen, APP 5'UTR luciferase, SH-SY5Y cells | SH-SY5Y APP 5'UTR-luciferase reporter, luminescence | inhibition, % at 2 µM | hit rate 0.82% among 190,000;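 active means inhibition above a set limit, derived from the sample mean plus 3 SD, cut at about 45% in these data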
# KLF5 inh = KLF5 expression inhibitors, primary screen, DLD-1 cells, luminescence; hit rate 0.23% among 290,000; inhibition, % at 5 µM; DLD-1 KLF5 promoter-luciferase reporter;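 active means inhibition above a per-plate limit of that plate's mean compound inhibition plus 3 SD, cut at about 60% in these data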;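 further: 0% = DMSO wells and 100% = LY294002 at 200 µM; higher means less KLF5 promoter-driven luciferase light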
# BaF3 tox = parental Ba/F3 cell viability inhibition, counter-screen for JAK2V617F inhibitor project, murine pro-B, CellTiter-Glo luminescence | CellTiter-Glo ATP luminescence | inhibition, % at 5.6 µM | hit rate 1.1% among 220,000;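 active means inhibition above a per-campaign cutoff, the mean inhibition of all tested compounds plus 3 SD, cut at about 27% in these data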;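 further: 0% = DMSO wells and 100% = JAK Inhibitor I control wells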
# aSyn 5UTR inh = MLPCN primary screen, SNCA 5' untranslated region; hit rate 0.82% among 300,000; inhibition, % (tested at 7.5 µM); alpha-synuclein 5'UTR reporter, inhibitor activity; in the data active means inhibition above about 60%;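 further: H4 neuroglioblastoma cells stably carrying SNCA 5'UTR luciferase fusion; 0% = DMSO wells and 100% = positive control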
# BaF3 tox 2 = parental Ba/F3 cell viability inhibition, counter-screen for JAK2V617F inhibitor project, murine pro-B, CellTiter-Glo luminescence; shares compounds with Ba/F3 V617F tox; cells kept alive by added IL-3; inhibition, % at 5.6 µM; hit rate 31% among 580;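 active means cell growth inhibition above the hit limit set in the earlier mutant JAK2 cell screen, cut at about 27% in these data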;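 further: plate controls were DMSO-treated cells for no effect and JAK Inhibitor I control wells for full effect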
# JAK2V617F confrm = viability loss in Ba/F3 EpoR-JAK2V617F cells, confirmation, JAK2V617F inhibitor project, cell-based, luminescence, triplicate; shares compounds with Ba/F3 V617F tox; CellTiter-Glo luminescence; inhibition, % at 5.6 µM; hit rate 66% among 580; AID 1521, 2009;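 active means mean inhibition above the hit cutoff derived in the earlier primary screen, cut at about 25% in these data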;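 further: 0% = DMSO-treated cells and 100% = JAK inhibitor I control wells; higher means lower luminescence from reduced cell ATP and viability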
# KLF5 confirm = KLF5 expression inhibitors, confirmation, DLD-1 cells, luminescence | shares compounds with KLF5 inh | DLD-1 KLF5 promoter firefly luciferase reporter | inhibition, % at 4 µM | hit rate 79% among 610;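 active means inhibition above a set limit taken from the earlier primary screen, cut at about 63% in these data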;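 further: 0% = DMSO wells and 100% = LY294002 at 200 µM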
# IEC-6 tox-2 = cytotoxicity in rat IEC-6 cells, cytotoxicity control for KLF5 inhibitor project, cell-based, luminescence, triplicate; shares compounds with KLF5 inh; IEC-6 rat intestinal cells, viability luminescence; inhibition, % at 4 µM; hit rate 56% among 610; in the data active means inhibition above about 23%;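 further: cells exposed to compounds for 48 hours before viability read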
# IEC-6 tox confirm = cytotoxic compounds in IEC-6 epithelial cells, confirmation, cytotoxicity control, cell-based, luminescence; inhibition, % at 5 µM; hit rate 63% among 1,900; IEC-6 rat intestinal epithelial viability; shares compounds with IEC-6 tox-1; AID 1907, 2009;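 further: 0% = vehicle and 100% = reference cytotoxic drug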
# An asterisk follows results filed as active; ? = inconclusive; · = no result given. Unless noted, no stated cut-off is given here; in the data, active means inhibition above about 22%; inactive means the rest.
SMILES,IEC-6 tox-1,Ba/F3 V617F tox,APP 5UTR inh,KLF5 inh,BaF3 tox,aSyn 5UTR inh,KLF5 confirm,IEC-6 tox-2,others
COc1ccc(OC)c(NC(=O)c2cnc3ccccn3c2=O)c1,7,2,-2,-24,9,·,·,·,
CC1CN(CC(=O)NCc2ccc(F)cc2)CC(C)O1 (stereo not given),-1,·,·,-16,·,5,·,·,
COC(=O)c1nn(-c2ccc3c(c2)CCN3C(C)=O)cc1O,2,5,23,75*,7,91*,78*,9,
COC(=O)c1ccc(C(=O)NC2CCCc3c2cnn3-c2ccc(C)c(C)c2)cc1 (stereo not given),76*,·,·,68*,·,104*,76*,55*,IEC-6 tox confirm=58*
COC(=O)c1[nH]c2c(c1C)C(=O)CC(c1cccc(OC)c1)C2 (stereo not given),86*,·,·,78*,·,41,89*,64*,IEC-6 tox confirm=62*
Cn1nnc(NC(=S)NC(=O)c2cccc3ccccc23)n1,1,·,·,-30,·,6,·,·,
Cc1ccc2c(c1)S/C(=C\c1cccc[n+]1C)N2CCO,-5,·,·,-17,·,-4,·,·,
COc1cc(C(=O)N/N=C/c2cc([N+](=O)[O-])cs2)cc(OC)c1OC,78*,81*,95*,79*,77*,50,76*,59*,
Cc1cc(Br)cc(/C=N/NC(=O)c2ccc3c(c2)OCO3)c1O,16,·,·,70*,·,8,61,15,
CN1/C(=C/C=C(/C#N)C(N)=O)C(C)(C)c2ccccc21,47*,78*,68*,69*,62*,-146,60,36*,IEC-6 tox confirm=44*
O=C1C=CC(=O)N1CCCCCCN1C(=O)C=CC1=O,24*,72*,95*,-5,-1,·,·,·,BaF3 tox 2=96*;JAK2V617F confrm=80*;IEC-6 tox confirm=2
COc1ccc(CSC2=NCCN2)cc1Br,5,·,·,-24,·,-6,·,·,
COc1ccc(CCn2c(N)c(C(=O)NCc3ccco3)c3nc4ccccc4nc32)cc1OC,-3,-2,9,-5,3,-51,·,·,
Clc1ccc2c(c1)C(C1=NCCN1)c1ccccc1CS2 (stereo not given),66*,76*,97*,80*,70*,79*,90*,46*,
N/C(=N\OC(=O)c1ccccc1Cl)c1ccncc1,2,-4,-94,-137,2,-107,·,·,
Cc1nn(-c2ccc(F)cc2)c(-n2cccc2)c1C(=O)N1CCN(C(=O)c2ccco2)CC1,10,·,·,-25,·,7,·,·,
COc1cccc(N2C(=NC(=O)CCC3CCCC3)SC3CS(=O)(=O)CC32)c1 (stereo not given),-4,·,·,-19,·,25,·,·,
O=c1c2ccccc2cnn1-c1nc2ccccc2[nH]1,54*,65*,69*,105*,65*,98*,100*,52*,IEC-6 tox confirm=60*
CCOC(=O)CN1C2=NCCN2c2ccccc21,-2,-1,-1,79*,0,13,3,8,
Fc1ccc(-c2nnc(NC3=NCCCCC3)o2)cc1,12,10,-45,73*,11,98*,41,1,
COc1ccc(NC(=O)c2c(N)no[n+]2[O-])cc1,33*,-4,18,15,0,12,·,·,IEC-6 tox confirm=28*
CC(C)(C)c1ccc(-c2noc(CCC(=O)Nc3cccnc3)n2)cc1,-2,·,·,78*,·,77*,87*,12,
COc1ccc(OCc2cccc(C(=O)Nn3cc([N+](=O)[O-])cn3)c2)cc1,4,6,-25,93*,12,13,103*,5,
COc1cccc(/C=N/NC(=O)c2[nH]nc3c2CCc2ccccc2-3)c1,23*,29*,·,27,-1,-69,·,·,BaF3 tox 2=44*;JAK2V617F confrm=92*;IEC-6 tox confirm=43*
Cc1cccc(N2CCN(C(=O)c3cccc(N4CCCC4=O)c3)C(C)C2)c1 (stereo not given),63*,·,·,64*,·,36,69*,36*,IEC-6 tox confirm=40*
SMILES,IEC-6 tox-1,Ba/F3 V617F tox,APP 5UTR inh,KLF5 inh,BaF3 tox,aSyn 5UTR inh,KLF5 confirm,IEC-6 tox-2,others
C=C(C)COc1ccc(-c2[nH]ncc2-c2ccccc2OC)c(O)c1,0,-2,-7,-7,2,-34,·,·,
O=C(CCl)Nc1cc(SCC(O)CO)cc([N+](=O)[O-])c1 (stereo not given),14,99*,-16,84*,99*,110*,112*,34*,
CCCNC(=O)c1nnsc1S(=O)(=O)c1ccc(Cl)cc1,26*,94*,95*,-6,23,·,·,·,BaF3 tox 2=96*;JAK2V617F confrm=98*;IEC-6 tox confirm=22*
COc1ccccc1OCC(=O)N/N=C/c1c(O)ccc2ccccc12,4,·,·,67*,·,?,58,-6,
O=c1cc(-c2ccccc2)[nH]c2ccc(F)cc12,82*,75*,92*,69*,74*,87*,82*,57*,
Cc1cccc(C(=O)N[C@H](C(=O)Nc2cc(S(=O)(=O)N3CCCCC3)ccc2C)C(C)C)c1,-4,-3,-1,11,1,2,·,·,
COc1ccc(CN(Cc2cccn2C)C(=O)c2cc3cc(OC)ccc3[nH]2)cc1,-4,-1,·,-54,-1,34,·,·,
Nc1nnnn1/N=C/C(Br)=C/c1ccccc1,101*,74*,91*,10,-2,-251,·,·,BaF3 tox 2=105*;JAK2V617F confrm=100*;IEC-6 tox confirm=54*
COc1ccc(Cl)cc1NC(=O)CN(C)C(=O)Cn1cnc2c1c(=O)n(C)c(=O)n2C,·,·,·,·,·,10,·,·,
NC(=O)c1nsc(C(=O)N(c2ccccc2)C(C(=O)NC2CCCCC2)c2ccc(O)cc2)c1N (stereo not given),-1,·,·,1,·,14,·,·,
COc1cc(NC(=O)c2ccccc2)ccc1NC(=O)c1cc2ccccc2o1,-6,·,·,-32,·,-10,·,·,
O=C(O)c1ccc(-c2ccc(-c3ccccc3)cc2)s1,10,·,·,90*,·,64*,92*,4,
COC(=O)c1ccc(OC)c(Cn2c(=O)n(C)c(=O)c3ccccc32)c1,2,·,·,-22,·,22,·,·,
